Screens (PubChem)
AMA1 RON2 block: AMA1-RON2 (P. falciparum) interaction inhibition; AID 720542; Potency, µM (titrated, usually from 58.2 µM), usual class: inhibitors; actives 0.2% (n = 360,000); AlphaScreen AMA1-biotinylated RON2 peptide binding; also: nearly all actives have a fitted effect of over 45% in size
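AMA1 (3D7) with his tag at 25 nM final met compounds first, then biotinylated RON2 peptide at 25 nM; detection used donor plus acceptor beads, 10 µg/mL apiece, read by AlphaScreen after 30 min at room temperature.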
Pf growth 96h: P. falciparum growth inhibition at 96 hours. P. falciparum luciferase reporter growth, 96 h. Potency, µM (titrated, usually from 28.7 µM), hits mostly inhibitors. actives 6.9% (n = 320,000)
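Infected RBCs, 2% Hct / 0.05% parasitemia final; luciferase-reporter P. falciparum; cpd 96 h, 37 C, 5% CO2; luciferase detection reagent; luminescence.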
VACV mCherry inh: inhibitors of vaccinia virus infection (mCherry reporter signal). Vaccinia virus mCherry reporter infection, fluorescence. Potency, µM (doses to about 36.5 µM), most hits filed as inhibitors. actives 0.63% (n = 310,000). AID 720579; calls by dose curve; tested in A549 cells; also: nearly all actives have a fitted effect of over 35% in size
Pf growth 48h: P. falciparum growth inhibition at 48 hours (one generation); P. falciparum luciferase growth in erythrocytes, 48 h; Potency, µM (series often up to 28.7 µM), most hits filed as inhibitors; actives 5.9% (n = 310,000)
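A one-generation exposure of luciferase-tagged malaria parasites in RPMI 1640/Albumax erythrocyte culture, 37 C and 5% CO2. Inhibition is inferred from decreased luminescence after adding detection reagent.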
VACV Venus inh: vaccinia inhibition (Venus reporter); AID 720580; actives 0.46% (n = 330,000); Potency, µM (highest dose often 36.5 µM), most hits filed as inhibitors; Vaccinia virus Venus reporter expression, fluorescence; calls by dose curve; tested in A549 cells; also: nearly all actives have a fitted effect of over 30% in size
Of the large screens only hits and unclear results are named; the others gave an inactive call. Rows were chosen to be rich in hits. Some 8.7% of all compounds tested hit in one or more screens of this group. Unless noted, calls follow the shape of the dose curve; as a rule, active = well fitted curve in the direction sought with a large enough effect; inconclusive = small, poorly fitted or top-dose-only effect, or another doubt; inactive = no such curve, though single readings can be large; an effect the other way counts as inactive or inconclusive.

Cc1cccc(S(=O)(=O)c2cn(Cc3ccccc3)c3cc(N4CCCCC4)c(F)cc3c2=O)c1	none (no result: AMA1 RON2 block, Pf growth 96h, Pf growth 48h)
Fc1ccccc1Sc1ccccc1CNC1=NCCN1	Pf growth 96h 10.4µM, Pf growth 48h inconclusive
CCn1c(=O)n(-c2ccc3c(c2)OCO3)c2nc(-c3cc(OC)ccc3OC)nc(C(N)=O)c21	none (no result: AMA1 RON2 block, Pf growth 96h, Pf growth 48h)
CCCCn1nnc(NC(=S)NC(=O)c2cccs2)n1	Pf growth 96h inconclusive, VACV mCherry inh inconclusive, VACV Venus inh 2.24µM
COc1ccccc1CNC(=O)CCCn1c(=O)c2ccccc2n(Cc2ccc(F)cc2)c1=O	none (no result: AMA1 RON2 block, Pf growth 96h, Pf growth 48h)
O=C(Nc1nccs1)c1cc(-c2ccncc2)nc2ccccc12	Pf growth 96h inconclusive, Pf growth 48h inconclusive
O=C1C2C3C=CC(C3)C2C(=O)N1c1nc2ccccc2s1 (stereo not drawn)	Pf growth 96h 8.3µM (no result: VACV mCherry inh)
CCOC(=O)c1c(C)c(C)n(Cc2cccc(OC)c2OC)c1C	Pf growth 96h 8.3µM, Pf growth 48h 12µM
CCOc1ccc(C(=O)Nc2ccc(N3CCN(S(C)(=O)=O)CC3)cc2)cc1[N+](=O)[O-]	Pf growth 96h 9.28µM (no result: VACV mCherry inh, VACV Venus inh)
O=C(c1cccc(Cl)c1)N1CCCC(c2ccc(Cl)cc2)=N1	Pf growth 96h 3.7µM, Pf growth 48h inconclusive
COc1ccc(-c2ccc(NS(=O)(=O)c3ccc(NC(C)=O)cc3)cc2)nn1	none (no result: AMA1 RON2 block, Pf growth 96h, Pf growth 48h)
O=C(Nc1nnc(Cc2ccc(Cl)cc2)s1)C1CCN(C(=O)c2ccco2)CC1	none (no result: AMA1 RON2 block, Pf growth 96h, Pf growth 48h)
Cn1nnnc1P(=O)(c1ccccc1)c1ccccc1	Pf growth 96h 10µM
CC(=O)c1ccc(N2CCN(C(=O)C3CCCN3S(=O)(=O)c3cccc4nsnc34)CC2)cc1 (stereo not drawn)	Pf growth 96h 13.1µM, Pf growth 48h inconclusive (no result: VACV mCherry inh, VACV Venus inh)
COc1ccc(C(C(O)C(=O)c2c[nH]c3ccccc23)N2CCN(c3ccc(OC)cc3)CC2)cc1 (stereo not drawn)	Pf growth 48h 13.1µM (no result: Pf growth 96h)
CCOc1cccc(CN2CCCC(C(=O)c3cc(Cl)ccc3OC)C2)c1O (stereo not drawn)	Pf growth 48h 1.65µM
CC(C)C(NS(C)(=O)=O)c1nnc2n1CCN(Cc1ccc(C#CC(C)(C)O)cc1)CC2 (stereo not drawn)	none (no result: AMA1 RON2 block, Pf growth 96h, Pf growth 48h)
O=C(OCC(=O)N1CCN(c2ccccc2)CC1)c1cc(Cl)ccc1[N+](=O)[O-]	AMA1 RON2 block inconclusive, Pf growth 96h 11.7µM
CC1=C(C(N)=O)C(c2ccccn2)n2nc(-c3ccccc3Cl)nc2N1 (stereo not drawn)	Pf growth 96h 10.4µM
COc1ccccc1NC(=O)c1sc2nc(N3CCOCC3)c3c(c2c1N)CC(C)(C)OC3	none (no result: AMA1 RON2 block, Pf growth 96h, Pf growth 48h)
O=C(Cc1nc2ccccc2[nH]1)c1cccc([N+](=O)[O-])c1	Pf growth 96h inconclusive, Pf growth 48h 12µM (no result: VACV mCherry inh, VACV Venus inh)
COc1ccc(C(CC(=O)N2CCCCC2)c2c(OC)cc(OC)c3c(-c4ccccc4)cc(=O)oc23)cc1 (stereo not drawn)	Pf growth 96h 13.1µM, Pf growth 48h 11.7µM
CCN(c1ccccc1)S(=O)(=O)c1ccc(Cl)c(NC(=O)COC(=O)c2cc(O)c3ccccc3c2O)c1	Pf growth 96h 12µM, Pf growth 48h 13µM (no result: AMA1 RON2 block, VACV mCherry inh, VACV Venus inh)
COC(=O)CN1C(=S)N(c2ccc(Cl)cc2)C(=O)C1CC(=O)Nc1ccc(F)cc1 (stereo not drawn)	Pf growth 96h inconclusive, Pf growth 48h inconclusive
Cc1ccc(C(=O)N(CCc2ccccc2)Cc2ccccc2)cc1S(=O)(=O)N1CCOCC1	none (no result: Pf growth 96h, VACV mCherry inh, Pf growth 48h, VACV Venus inh)
Cc1cc(=O)oc2cc(OCC(=O)OCC(=O)NCCc3ccccc3)ccc12	Pf growth 48h inconclusive
CCc1nnc(NC(=O)[C@@H](NC(=O)c2cccc(S(=O)(=O)N(CC)CC)c2)C(C)C)s1	Pf growth 48h 1.65µM (no result: Pf growth 96h, VACV mCherry inh, VACV Venus inh)
COC(=O)c1[nH]c2ccc(Br)cc2c1NC(=O)CN1CCCc2ccccc21	Pf growth 96h 10µM, Pf growth 48h inconclusive
COc1ccc(Cl)cc1C(=O)C1CCCN(Cc2cnc(N3CCOCC3)s2)C1 (stereo not drawn)	Pf growth 96h 10.4µM, Pf growth 48h inconclusive
CCOC(=O)c1c(C=O)c(C)n(Cc2ccccc2Cl)c1C	Pf growth 48h 3.3µM (no result: Pf growth 96h, VACV mCherry inh, VACV Venus inh)
CCCNC(=O)C1CCN(S(=O)(=O)c2ccc3c(c2)OCCO3)CC1	Pf growth 48h inconclusive
CCCNC(=O)c1cc2n(n1)CCCN(Cc1ccc(F)cc1)C2=O	none (no result: AMA1 RON2 block, Pf growth 96h, Pf growth 48h)
Cc1cnc(-n2ncc(C(=O)NCc3ccccn3)c2C2CC2)nc1-c1cccs1	none (no result: AMA1 RON2 block, Pf growth 96h, Pf growth 48h)
